Measured values reported in PubChem BioAssay AID488896 (Broad Institute, 2010).
Among all 320,000 compounds or so, about 3,100 (0.97%) were called active.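 How the source made its calls: active means mean replicate inhibition of at least 70% and a set share of replicates each scoring 70 or more; inconclusive means meets just one of the two criteria; inactive means fails both criteria.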 Shown is part of a subset that was picked to be rich in actives.

target: Scavenger receptor class B member 1 (Mus musculus) (UniProt Q61009); assay: mouse SR-BI DiI-HDL uptake blockers – ldlA[mSR-BI] cells, fluorescence, single point, primary screen (AID 488896); conditions: ldlA[mSR-BI] CHO cells, 3 h, at 12.5 µM, active compounds read high;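 further: 0% = median of neutral control wells and 100% = median of positive control wells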
Sequence (Q61009 whole entry, looked up): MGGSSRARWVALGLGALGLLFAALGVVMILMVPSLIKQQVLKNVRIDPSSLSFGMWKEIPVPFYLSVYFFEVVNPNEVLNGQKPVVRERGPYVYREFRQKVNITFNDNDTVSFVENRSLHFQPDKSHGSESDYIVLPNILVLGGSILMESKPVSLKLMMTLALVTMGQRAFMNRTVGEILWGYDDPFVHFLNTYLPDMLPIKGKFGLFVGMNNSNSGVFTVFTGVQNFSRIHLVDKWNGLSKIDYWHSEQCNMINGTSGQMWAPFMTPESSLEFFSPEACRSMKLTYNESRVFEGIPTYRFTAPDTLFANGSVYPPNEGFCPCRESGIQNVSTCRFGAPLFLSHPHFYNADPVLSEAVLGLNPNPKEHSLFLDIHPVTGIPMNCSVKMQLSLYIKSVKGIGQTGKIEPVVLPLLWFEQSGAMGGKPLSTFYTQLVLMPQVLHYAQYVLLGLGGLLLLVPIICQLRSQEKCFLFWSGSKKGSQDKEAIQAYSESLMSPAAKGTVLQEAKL

Row | Compound | inhibition
1 | CC(=O)c1ccc(OC(NC(=O)Cc2ccccc2)C(Cl)(Cl)Cl)cc1 (stereo not given) | 92.8% (active)
2 | COC1C(O)C(C)OC(OC2CCC3(C=O)C(CCC4C3CCC3(C)C(C5=CC(=O)OC5)CCC43O)C2)C1O (stereo not given) | 0.038% (inactive)
3 | CCC(C)(O)C(=O)OC1C(=O)OC2CC3C(C)=CC(=O)C(O)C3(C)C3C4(O)OCC23C1C(C)C4O (stereo not given) | -10.3% (inactive)
4 | O=C(c1ccccc1)C(O)(CN1CCCCC1)c1ccccc1 (stereo not given) | -5.67% (inactive)
5 | CN(C)CC1Oc2ccccc2OC1(O)c1ccccc1 (stereo not given) | 1.39% (inactive)
6 | CC1=CC(=Cc2sc3ccccc3[n+]2C)C=C(C)O1 | -1% (inactive)
7 | CCOP(=O)(OCC)C(NC(=O)c1ccc(OC)cc1)C(Cl)(Cl)Cl (stereo not given) | 6.36% (inactive)
8 | CC12CCC(O)CC1CCC1C2CCC2(C)C(C(=O)CC(O)C(F)(F)F)CCC12 (stereo not given) | 13.2% (inactive)
9 | CC(=O)OC1C2(CC3N4C(=O)C5(CO)SSC4(CC31O)C(=O)N5C)OC(C)C(C)(C)C2=O (stereo not given) | 106% (active)
10 | CC(=O)Cc1ccc(OC(C)C)cc1 | -1.27% (inactive)
